Laboratory results taken from PubChem BioAssay AID430 (Sanford-Burnham Center for Chemical Genomics, 2006).
In all, about 63,000 compounds went through this assay and about 1,100 (1.7%) were called active. Rule as the data show it: active = cytotoxicity above about 50%; inactive = the rest. The list comes from a sample in which actives are over-represented; it also holds similar structures and randomly drawn compounds. Potency and affinity values are given separately.

experiment: cytotoxicity in HPDE-C7 cells, cell-based, fluorescence, HTS (AID 430); conditions: HPDE-C7 pancreatic duct cells viability, at 10 µM, hits give high values;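 also: cells exposed to compound for 48 hours before viability readout; 0% = vehicle and 100% = reference cytotoxic drug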

SMILES | cytotoxicity
COc1ccc(NC(=O)CSc2nc3c(c(=O)n2-c2ccc(F)cc2)SCC3)cc1 | 14.2% (inactive)
CN(C)c1nc(SCCOC(=O)Nc2ccccc2)nc(N(C)C)n1 | 19.3% (inactive)
CC(C)(C)C1CCc2c(sc(NC(=O)c3cc(C4CC4)on3)c2C#N)C1 (configuration not stated) | 30.3% (inactive)
COc1ccccc1CNC(=O)C1CCCN(S(=O)(=O)c2c(C)[nH]c(=O)[nH]c2=O)C1 (configuration not stated) | -20.9% (inactive)
COc1ccc(CN(C(=O)CSc2nnc(-c3ccccc3F)o2)c2ccc(F)cc2)cc1 | 6.6% (inactive)
CCCC(=O)Nc1cccc2c1CCCC2 | 2.9% (inactive)
O=c1oc2cc(O)ccc2c2c1CCCC2 | 30.9% (inactive)
O=S(=O)(NCCc1csc(-c2ccccc2)n1)c1ccc2c(c1)OCCO2 | 6.2% (inactive)
COc1cccc(C2C3=C(N=C4SCC(=O)N42)c2ccccc2CC3)c1OC (configuration not stated) | -2.4% (inactive)
CCc1[nH]c(C)c(C(C)=O)c1C | 59.8% (active)
CCCCc1cc(=O)oc2cc(C)c(CN3CCCC3)c(O)c12 | -12.4% (inactive)
CCCOc1ccc(NC2=CC(=O)CC(C)(C)C2)cc1 | -2.4% (inactive)
Cn1c(=O)c2c(nc(Oc3ccccn3)n2C)n(C)c1=O | -12.5% (inactive)
c1ccc(-c2cc(-c3nc(-c4ccccn4)no3)c3ccccc3n2)cc1 | 70.4% (active)
CCOC(=O)C1CCCN(C(=O)CCC(=O)Nc2ccc3nc(N4CCOCC4)cc(C)c3c2)C1 (configuration not stated) | 9.9% (inactive)
Cc1cc(C(C)(C)C)oc1C(=O)N1CCN(C(=O)c2oc(C(C)(C)C)cc2C)CC1 | 4% (inactive)
CCOC(=O)c1sc(NC(=O)c2c(C)nn(Cc3ccccc3)c2C)cc1C | 72.7% (active)
Cc1ccsc1-c1nc(CSCC(=O)NCc2ccc3c(c2)OCO3)c(C)o1 | 5.8% (inactive)
O=C(Nc1cccc2nsnc12)c1ccc2c(c1)OCCO2 | -5.8% (inactive)
CCOC(=O)c1csc(NC(=O)CSc2nnnn2-c2ccc(OCC)cc2)n1 | -21.4% (inactive)
CN1CCN(c2nc(-c3ccccc3)nc3c2oc2ccccc23)CC1 | -10% (inactive)
Nc1c(S(=O)(=O)c2cccc(Cl)c2)c2nc3ccccc3nc2n1CCN1CCOCC1 | -2% (inactive)
CCCOC(=O)c1ccc(NC(=O)c2cnccn2)cc1 | -2% (inactive)
CCCSc1nnc2n(C)c(=O)c3c4c(sc3n12)CCC4 | 4.3% (inactive)
CCN(CC)c1ccc2cc(-c3nnc(-c4ccncc4)o3)c(=O)oc2c1 | 59.2% (active)
COc1cc(-c2nnc(-c3cccs3)o2)cc(OC)c1OC | -21.3% (inactive)
Fc1ccc(-n2c(-c3ccco3)nc3nc4ccccc4nc32)cc1 | -1.1% (inactive)
